D3 ag: qHTS of D3 Dopamine Receptor Agonist: qHTS. D(3) dopamine receptor (Homo sapiens), P35462. D3R DiscoveRx beta-arrestin cells, luminescence, 90 min. max activation, %. 0.58% of 410,000 active. AID 652048, 2013; in the data active = max activation above about 30%
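Agonist-mode cell screen: cells plated at 1500/well and incubated overnight at 37 °C, then exposed to library compounds for 90 min at 37 °C. Detection reagent was added for 30–60 min at room temperature, and luminescence was read.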
TSHR antagonist: Antagonists of the Thyroid Stimulating Hormone Receptor: HTS campaign; TSHR-expressing cells, TSH-stimulated cAMP HTRF, 2 h; hits give low values; activity change, negative = inhibition, % at 11.5 µM; Thyrotropin receptor (Homo sapiens), P16473; 0.2% of 330,000 active;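 active = activity change below a set negative limit, meaning inhibition stronger than a set level, cut at about -70% in these data; inconclusive = activity change between two set negative limits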
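Cell-based HTRF cAMP assay; TSHR cells + compound, TSH EC80 (4nM final), 2 h, 37 deg C. Lysis with anti-cAMP cryptate and cAMP-d2, 30 min RT, read 665/620 nm.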
B2AR arrestin: qHTS assay of beta-arrestin-biased ligands of beta2-adrenergic receptor; Beta-2 adrenergic receptor (Homo sapiens), P07550; beta-arrestin recruitment to beta2AR, cell-based reporter; Potency, µM (titrated, usually from 46.1 µM), actives largely listed as activators; 0.02% of 330,000 active; AID 492947, 2010; active = well fitted activation curve with a large enough effect; inconclusive = small, poorly fitted or top-dose-only effect; also: nearly all actives have a fitted effect of over 65% in size
Target sequence (P07550 whole entry, looked up): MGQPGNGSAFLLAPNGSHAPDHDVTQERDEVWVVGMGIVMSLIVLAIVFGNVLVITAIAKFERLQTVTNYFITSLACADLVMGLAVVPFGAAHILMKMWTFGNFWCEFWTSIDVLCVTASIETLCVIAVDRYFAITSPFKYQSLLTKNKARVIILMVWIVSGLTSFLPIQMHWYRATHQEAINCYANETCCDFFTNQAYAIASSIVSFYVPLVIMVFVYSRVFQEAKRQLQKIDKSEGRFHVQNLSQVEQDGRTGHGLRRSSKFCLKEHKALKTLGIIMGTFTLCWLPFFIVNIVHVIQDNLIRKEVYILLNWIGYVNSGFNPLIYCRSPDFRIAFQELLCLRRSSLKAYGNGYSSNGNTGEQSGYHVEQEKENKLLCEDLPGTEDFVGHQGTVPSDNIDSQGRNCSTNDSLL
D3 antag: qHTS of D3 Dopamine Receptor Antagonist: qHTS; D3R cells, DiscoveRx beta-arrestin luminescence, antagonist mode; hits give low values; max response, negative = inhibition, %; 2.5% of 360,000 active; AID 652054, 2013; in the data active = max response below about -50%; inconclusive = no clear call, values can overlap the other calls
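Cells plated overnight at 1500 cells/well, then exposed to library compounds with dopamine controls for 90 minutes at 37 degrees C. DiscoveRx reagent added for 30–60 minutes at room temperature; luminescence read, quantitative HTS format.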
A number is an active result. A selection: hits, their analogues and other compounds. The true share with any hit is near 2.9%.

Screening CCS(=O)(=O)c1ncc(Cl)c(C(=O)Nc2ccccc2OC)n1 returned D3 ag inactive, TSHR antagonist inactive, B2AR arrestin inactive and D3 antag -64.
For CC(=O)Oc1cccc2c1C(=O)c1c(OC(C)=O)cc(C(=O)O)cc1C2=O the results were D3 ag inactive, TSHR antagonist inactive, B2AR arrestin inactive and D3 antag -122.
Screening COc1cc(NC(=O)C2=C(C)OCCS2)c(Cl)cc1C(=O)NCCN(C)C returned D3 ag inactive, TSHR antagonist inactive, B2AR arrestin inactive and D3 antag -52.4.
For Cc1nn(Cc2nc(-c3cccs3)no2)c(C)c1Br the results were D3 ag inactive, TSHR antagonist -72.3, B2AR arrestin inactive and D3 antag inactive.
CC1CCCCN1CCNC(=O)Cn1nc(-c2ccccc2)ccc1=O (centres undefined) was read as D3 ag inactive, TSHR antagonist inactive, B2AR arrestin inactive and D3 antag -98.0.
Screening COCCNCCCOc1ccc(Cl)cc1Br returned D3 ag inactive, TSHR antagonist inactive, B2AR arrestin inactive and D3 antag -78.
CN(C)/C=C(/C(=O)c1ccc(Cl)cc1)S(=O)(=O)c1ccc(Cl)cc1 was read as D3 ag inactive, TSHR antagonist -114, B2AR arrestin inactive and D3 antag inactive.
For CCCCCN(C(=O)CCC(=O)OCC(=O)N(C)Cc1ccccc1C)c1c(N)n(CCCC)c(=O)[nH]c1=O the results were D3 ag inactive, TSHR antagonist inactive, B2AR arrestin inactive and D3 antag inactive.
Screening COc1cc(NC(=O)c2nc3cc(C)c(C)cc3n(C)c2=O)cc(OC)c1OC returned D3 ag inactive.
`COc1ccc(Oc2ccc(/C=N/NC(=O)c3cccnc3)cc2[N+](=O)[O-])cc1` gave D3 ag inactive, TSHR antagonist inactive, B2AR arrestin inactive and D3 antag inactive.
Screening O=C(c1ccc(Nc2nc3ccccc3n3nnnc23)cc1)N1CCN(c2ccc(F)cc2)CC1 returned D3 ag inactive.
`Cc1ccc(S(=O)(=O)N2CCCCC2C(=O)N2CCN(Cc3ccccc3)CC2)cc1` (centres undefined) gave D3 ag inactive, TSHR antagonist inactive, B2AR arrestin inactive and D3 antag -51.9.
`COc1ccc(-c2nc3n(n2)C(c2ccccc2F)C(C(=O)Nc2cccnc2)=C(C)N3)cc1OC` (centres undefined) gave D3 ag inactive.
Screening ClC(Cl)(c1nnnn1-c1ccccc1)c1nnnn1-c1ccccc1 returned D3 ag inactive, TSHR antagonist inactive, B2AR arrestin inactive and D3 antag -72.
CCC(C(=O)NC1CCCC1)N(C(=O)Cn1nnc(-c2ccc(C)o2)n1)c1cccc(OC)c1 (centres undefined) was read as D3 ag 36, TSHR antagonist inactive, B2AR arrestin inactive and D3 antag inactive.
c1ccc(Nc2nc(NCC3CCCO3)c3ccccc3n2)cc1 (centres undefined) was read as D3 ag inactive, TSHR antagonist inactive, B2AR arrestin inactive and D3 antag inactive.
CCN(CC)CCN(C(=O)/C=C/c1cccs1)c1nc2ccc(F)cc2s1 was read as D3 ag inactive, TSHR antagonist inactive, B2AR arrestin inactive and D3 antag -71.
`Fc1ccc(COc2cccc(CNCc3ccncc3)c2)cc1` gave D3 ag 33.8, TSHR antagonist inactive, B2AR arrestin inactive and D3 antag inactive.
Cc1cccc(C(=O)NC(=S)Nc2ccc(Cc3ccncc3)cc2)c1 was read as D3 ag inactive, TSHR antagonist inactive, B2AR arrestin inactive and D3 antag -78.
For CCn1c(C(=O)O)c(CC(=O)NC2CCCCCC2)c2ccccc21 the results were D3 ag inactive, TSHR antagonist inactive, B2AR arrestin inactive and D3 antag -89.
Cc1cc(=O)[nH]c(SCCCOc2ccc(F)cc2)n1 was read as D3 ag inactive, TSHR antagonist inactive, B2AR arrestin inactive and D3 antag inactive.
Screening O=C(NCc1ccccc1Cl)c1ccc(-n2cnc3cccnc32)cc1 returned D3 ag inactive.
For Cc1cc(Cl)n2c(nc3ccccc32)c1C#N the results were D3 ag inactive, TSHR antagonist inactive, B2AR arrestin inactive and D3 antag -73.
For Cc1ccc(S(=O)(=O)c2cnc(SCC(=O)Nc3ccc4c(c3)OCCO4)[nH]c2=O)cc1 the results were D3 ag inactive.
For Fc1ccccc1N1CCN(C(c2cccs2)c2nnnn2CCc2ccccc2)CC1 (centres undefined) the results were D3 ag inactive, TSHR antagonist inactive, B2AR arrestin inactive and D3 antag inactive.
OC(COCc1ccc(Cl)cc1)CN1CCN(CC(O)COCc2ccc(Cl)cc2)CC1 (centres undefined) was read as D3 ag inactive, TSHR antagonist inactive, B2AR arrestin inactive and D3 antag inactive.
COc1ccccc1NC(=O)Cn1c(=O)n(Cc2nc(C)no2)c(=O)c2cc3c(cc21)OCO3 was read as D3 ag inactive.
For O=C(NC1CC(=O)N(c2ccc(Cl)cc2)C1)C(=O)c1c[nH]c2ccccc12 (centres undefined) the results were D3 ag inactive.
`CCN(CC)CCNC(=O)c1c(C)n(-c2ccccc2)c2cc(Br)c(OC)cc12` gave D3 ag inactive, TSHR antagonist inactive, B2AR arrestin inactive and D3 antag -65.
`CC(C)C12CN3CC(C(C)C)(CN(C1)C3c1ccccc1)C2O` (centres undefined) gave D3 ag inactive, TSHR antagonist inactive, B2AR arrestin inactive and D3 antag -84.
`O=C(Cn1cncn1)c1ccc(Cl)cc1` gave D3 ag inactive, TSHR antagonist inactive, B2AR arrestin inactive and D3 antag -80.1.
CCCCn1nnnc1C(CCSC)N1CCN(C/C=C/c2ccccc2)CC1 (centres undefined) was read as D3 ag inactive and D3 antag -122.
Screening CN(C)CCCCOc1ccc(Br)cc1Cl returned D3 ag inactive, TSHR antagonist inactive, B2AR arrestin inactive and D3 antag inactive.
`Nc1nc(CN2CCCCCC2)nc(Nc2ccccc2)n1` gave D3 ag inactive, TSHR antagonist inactive, B2AR arrestin inactive and D3 antag inconclusive.
Screening Cc1ccc(NC(=O)CSc2ccc(-c3cccs3)nn2)cc1Cl returned D3 ag inactive.
O=S1(=O)[C@H]2C[C@H](CO)O[C@@]2(CO)CN1Cc1ccc(-c2cccc(Cl)c2)cc1 was read as D3 ag inactive, TSHR antagonist inactive, B2AR arrestin inactive and D3 antag inactive.
CCn1cc(C(=O)NCCc2ccccc2)c(=O)c2cc(S(=O)(=O)N(C)C3CCCCC3)ccc21 was read as D3 ag inactive.
CCOC(=O)C1CCN(Cc2cccc(OCc3ccccc3)c2)CC1 was read as D3 ag inactive, TSHR antagonist inactive, B2AR arrestin inactive and D3 antag -66.5.

Assay outcomes deposited in PubChem by National Center for Advancing Translational Sciences (NCATS).
